# CYP2C9 inh: human CYP2C9 inhibition | inhibition, % at 5 µM | P11712 | CYP2C9 Supersomes, luciferin-H conversion, luminescence | 96,000 compounds, 20% hits;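 active = blocking of liver enzyme CYP2C9 beyond about 50% at 5 µM, limit read from the data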
# Target sequence (P11712 whole entry, looked up): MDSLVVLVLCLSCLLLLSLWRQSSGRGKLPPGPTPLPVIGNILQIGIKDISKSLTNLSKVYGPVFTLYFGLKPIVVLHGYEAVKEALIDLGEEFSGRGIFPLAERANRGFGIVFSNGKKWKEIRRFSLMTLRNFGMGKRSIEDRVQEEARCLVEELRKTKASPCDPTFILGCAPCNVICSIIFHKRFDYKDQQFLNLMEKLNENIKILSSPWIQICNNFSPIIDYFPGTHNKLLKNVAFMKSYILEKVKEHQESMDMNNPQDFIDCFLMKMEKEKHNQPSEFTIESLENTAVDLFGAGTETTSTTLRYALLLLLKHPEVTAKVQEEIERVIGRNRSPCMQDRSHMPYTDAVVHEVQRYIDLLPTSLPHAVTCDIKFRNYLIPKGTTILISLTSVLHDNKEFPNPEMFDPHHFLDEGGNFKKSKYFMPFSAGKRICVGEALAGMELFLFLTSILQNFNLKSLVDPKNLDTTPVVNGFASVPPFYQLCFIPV
# Measles CPE: protection of cells from measles virus. 140,000 compounds, 1.5% hits. Measles virus-infected cells, CPE protection, absorbance. protection (pct of control), % at 4 µM; in the data active = protection mostly above about 24%, no sharp cut-off; inactive = mostly below about 26%
# CYP2C19 inh: inhibitors of human CYP2C19; P33261; CYP2C19 Supersomes, luciferin-H EGE luminescence, 30 min; inhibition, % at 5 µM; 96,000 compounds, 21% hits; AID 778;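 active = CYP2C19 inhibition above a set limit at 5 µM in the primary screen, cut at about 50% in these data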;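 also: plate controls were negative control wells for no effect and 2.5 mM tranylcypromine positive control for full effect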
# CYP2C9 act: CYP2C9 (human) activation; P11712; recombinant CYP2C9, luciferin-H conversion, luminescence; hits give high values; factor 1 = untreated enzyme, 0 = blocked; activation factor at 5 µM; 96,000 compounds, 1.4% hits; AID 1024;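 active = activation factor of 2 or more for CYP2C9 at a 5 µM dose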;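 also: 0 = sulfaphenazole-blocked wells and 1 = vehicle-only wells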
# CYP2C19 activ: cytochrome P450 2C19 (human) activation. P33261. recombinant CYP2C19, luciferin-H EGE luminescence; hits give high values; 0 = fully inhibited enzyme, 1 = untreated enzyme. activation factor at 5 µM. 96,000 tested, under 10 active. AID 1025;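 active = activation factor of at least 2 at 5 µM in the primary screen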;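 also: 0 = wells with 2.5 mM tranylcypromine and 1 = vehicle-only wells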
# The depositor's hits bear a star; / = no result shown. Rows were chosen to be rich in hits. Some 22% of all compounds tested hit in one or more screens of this group.
SMILES,CYP2C9 inh,Measles CPE,CYP2C19 inh,CYP2C9 act,CYP2C19 activ
COCCNC(=O)C(c1ccc(C)o1)N(C(=O)c1snc(C(N)=O)c1N)c1cc(C)cc(C)c1 (configuration not stated),56*,3,66*,0.4,0.3
N#Cc1ccsc1NC(=O)COc1ccc(-c2nnco2)cc1,95*,5,78*,0,0.2
COc1ccccc1N(CC(=O)NCc1cccnc1)S(C)(=O)=O,-9,22,28,1.1,0.7
Cc1cc(/C=C2/NC(=O)N(c3ccccc3)C2=O)c(C)n1C(C)C,/,55*,/,/,/
COc1ccc(CNC(=O)c2ccc3c(c2)N(C)C(=O)CS3=O)cc1 (configuration not stated),64*,9,-3,0.4,1
COc1ccc(OCC(=O)N2CCN(c3nnc(-c4ccccc4)c4ccccc34)CC2)cc1,43,5,50*,0.6,0.5
CCC(=O)Nc1ccc(/C(C)=N\NS(=O)(=O)c2ccc(C)cc2)cc1,61*,10,16,0.4,0.8
CCOC(=O)c1nc(-c2ccccc2)oc1N(C)C,-23,15,-10,1.2,1.1
CS(=O)(=O)c1cnc(-c2ccccc2)nc1Oc1ccc(F)cc1,6,5,11,0.9,0.9
O=C(CSc1nc(-c2ccco2)cc(C(F)(F)F)n1)N1CCCc2ccccc21,/,1,/,/,/
O=C(Nc1ccc(N2CCOCC2)cc1)c1cccc(S(=O)(=O)N2CCC(Cc3ccccc3)CC2)c1,64*,10,46,0.4,0.5
CCOC(=O)N1CCN(c2ccc3nnnn3n2)CC1,-2,5,56*,1,0.4
Cc1onc(-c2ccccc2)c1C(=O)n1nnc2ccccc21,56*,8,37,0.4,0.6
COc1cc2c(cc1OC)C(C(=O)Nc1ccc3c(c1)OCCO3)C(c1cccnc1)N(C)C2=O (configuration not stated),54*,9,3,0.5,1
O=C1c2ccccc2C(Nc2ccc(Cl)cn2)N1c1cccnc1 (configuration not stated),25,22,85*,0.8,0.2
Cc1cccc(-c2noc(CN(C(C)C)S(=O)(=O)c3ccc(F)cc3)n2)c1,-14,5,27,1.1,0.7
O=S(=O)(Cc1ccccc1)N1CCN(C2Cc3ccccc3C2)CC1,-21,13,4,1.2,1
OCc1nc2ccccc2n1CC(O)COc1ccccc1 (configuration not stated),22,29*,45,0.8,0.6
CCCCn1nnc(NC(=S)NC(=O)c2cccs2)n1,/,30,/,/,/
COC(=O)C1CCN(C(=O)CSc2ccccc2)CC1,/,27,/,/,/
CCc1cc2cccc(C)c2nc1SCC(=O)N1CCN(C(=O)c2ccco2)CC1,57*,11,42,0.4,0.6
COC(=O)c1nnn(CC(=O)NC(=O)Nc2c(C)cccc2C)c1C(=O)OC,/,10,/,/,/
Cn1c(SCc2nc(-c3ccccc3)no2)nnc1-c1cccs1,/,12,/,/,/
COc1cc(S(=O)(=O)N2CCCCC2)ccc1NC(C)=O,-26,52*,10,1.3,0.9
CCN(CCCNS(=O)(=O)c1ccc2c(c1)oc(=O)n2C)c1cccc(C)c1,-27,29,59*,1.3,0.4
SMILES,CYP2C9 inh,Measles CPE,CYP2C19 inh,CYP2C9 act,CYP2C19 activ
CCCCCCCCCOC(=O)C(CC(=O)O)N1CCOCC1 (configuration not stated),77*,12,4,0.2,1
O=C1CCCCC(=O)N(c2ccccc2)c2ccccc21,-12,6,-5,1.1,1.1
CN(CCOC(=O)c1ccc2c(c1)OCCO2)C(C)(C)C,/,88*,/,/,/
COc1cccc(C(=O)N2CCSC2=S)c1,-26,11,62*,1.3,0.4
CCOC(=O)Cn1c(C)c(C#N)c2ccccc21,50*,8,57*,0.5,0.4
Cc1ccc(S(=O)(=O)N(C)CC(=O)NCc2ccncc2)cc1,80*,6,90*,0.2,0.1
CCCOc1ccc(N2CC(C(=O)Nc3ncccc3C)CC2=O)cc1 (configuration not stated),69*,2,4,0.3,1
Cc1nc2ccc(S(=O)(=O)NC(C(=O)Nc3nc4ccc(Cl)cc4s3)C(C)C)cc2s1 (configuration not stated),92*,1,84*,0.1,0.2
CC1CCC(C(=O)NC(C(=O)NCc2cccnc2)C(C)C)CC1 (configuration not stated),66*,7,41,0.3,0.6
Cc1cc(C)cc(NC(=O)C(NCC2CCCO2)c2ccccc2)c1 (configuration not stated),/,15,/,/,/
CCOC(=O)c1ccc(N2Cc3ccccc3C2=NC(=O)c2cccs2)cc1,/,5,/,/,/
CC(C)NCCOCCSc1ccc(Cl)cc1,1,0,25,1,0.7
COc1cc(NC(=O)C2CCCC2)c(OC)cc1Cl,9,10,65*,0.9,0.4
CCOCc1nnc(NC(=O)CSc2ccccc2)s1,51*,3,49,0.5,0.5
CC(Nc1cc(=O)n(C)c(=O)n1C)c1ccccc1 (configuration not stated),/,9,/,/,/
Cc1cccc(C)c1NC(=O)CSc1nnc(-c2ccco2)c(-c2ccco2)n1,-17,21,-19,1.2,1.2
Cc1c(NS(=O)(=O)c2cccc(C(=O)NCc3ccccc3)c2)c(=O)n(-c2ccccc2)n1C,48,4,21,0.5,0.8
COc1ccc2c(c1)C(=NNC(=O)c1ccccn1)c1cc(OC)ccc1-2,/,0,/,/,/
O=C(Nc1cccc(Cl)c1)N(CCCN1CCOCC1)Cc1ccccc1F,65*,2,28,0.3,0.7
CCOc1ccc(/C=N/O)cc1,14,20,55*,0.9,0.4
Cc1ccc(-n2c(Cc3cccn3C)nnc2SCC(=O)NCc2ccc3c(c2)OCO3)cc1,84*,6,57*,0.2,0.4
COc1ccc(NC(=O)Nc2cccc(C(=O)N3CCOCC3)c2)cc1OC,12,9,12,0.9,0.9
O=S(=O)(Nc1ccc(Cc2ccncc2)cc1)c1ccc(Br)cc1,99*,8,100*,0,0
C/C(CC(C)(C)C1CCCCC1)=N\NC(N)=S,35,0,93*,0.7,0.1
CCn1c2ccccc2c2cc(/C=N/n3cnnc3)ccc21,74*,15,97*,0.3,0
Cn1c(-c2ccc3c(c2)OCO3)cnc1NCc1ccc(Cl)cc1,99*,25,66*,0,0.3

# High-throughput results: PubChem, several laboratories
